Results from PubChem BioAssay (NCI).
About 83,000 compounds went through this panel and 20% of them were active in at least one assay; those are over-represented in the sample as a whole.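 Single-concentration screen, 48 h exposure, 96-well plates. Endpoint: percent growth. Below 10 = active.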 Calls of active or inactive are those of the source.

Tests used:
Assay in all cases: NCI-60 one-dose screen, 48 h (100 = growth as untreated, 0 = no growth, -100 = all killed)
Conditions in all cases: 10 µM
NCI-H23 lung = system: NCI-H23 lung
NCI-H226 lung = system: NCI-H226 lung
NCI-H322M lung = system: NCI-H322M lung
HOP-62 NSCLC = system: HOP-62 NSCLC
HOP-92 NSCLC = system: HOP-92 NSCLC
NCI-H522 lung = system: NCI-H522 lung
A549/ATCC NSCLC = system: A549/ATCC NSCLC
786-0 renal = system: 786-0 renal
COLO 205 colon = system: COLO 205 colon
DU-145 prostate = system: DU-145 prostate
K-562 leukemia = system: K-562 leukemia
MALME-3M melanoma = system: MALME-3M melanoma
MDA-MB-231 breast = system: MDA-MB-231 breast
RXF 393 renal = system: RXF 393 renal
SF-268 CNS = system: SF-268 CNS
SF-295 CNS = system: SF-295 CNS
SF-539 CNS = system: SF-539 CNS
UACC-257 melanoma = system: UACC-257 melanoma
M14 melanoma = system: M14 melanoma

Measured: growth

CCc1ccc(-c2nnc(COc3ccc(-c4nc5ccc(C)cc5[nH]4)cc3OC)o2)cc1
inactive: NCI-H23 lung 57.2% | NCI-H226 lung 48.6% | NCI-H322M lung 87.2% | HOP-62 NSCLC 32.6% | HOP-92 NSCLC 74.1% | NCI-H522 lung 71.3% | A549/ATCC NSCLC 61.6% | 786-0 renal 21% | COLO 205 colon 84.7% | DU-145 prostate 48.5% | K-562 leukemia 33.1% | RXF 393 renal 24.4% | SF-268 CNS 55.6% | SF-295 CNS 20% | UACC-257 melanoma 95.7% | M14 melanoma 49.5%
active: MALME-3M melanoma 9.91% | MDA-MB-231 breast 9.26% | SF-539 CNS -28.2%

O=C(N/N=C/c1ccccc1O)c1ccccc1
inactive: NCI-H23 lung 41.3% | NCI-H226 lung 27.2% | NCI-H322M lung 34.3% | HOP-62 NSCLC 38.9% | A549/ATCC NSCLC 38.7% | 786-0 renal 17.9% | DU-145 prostate 32.4% | K-562 leukemia 15.8% | MDA-MB-231 breast 32.5% | RXF 393 renal 41.2% | SF-268 CNS 30% | SF-295 CNS 26% | SF-539 CNS 27.9% | M14 melanoma 26.5%
active: HOP-92 NSCLC 7.78% | NCI-H522 lung -4.7% | UACC-257 melanoma -8.71%

CCCCn1c(=O)[nH]c2c(c1=O)C(c1ccc(Cl)cc1)c1c([nH]c(=O)n(CCCC)c1=O)N2
inactive: NCI-H23 lung 90% | NCI-H226 lung 96.3% | NCI-H322M lung 91.6% | HOP-62 NSCLC 90.4% | HOP-92 NSCLC 90.4% | NCI-H522 lung 83.3% | A549/ATCC NSCLC 87.8% | 786-0 renal 93.4% | COLO 205 colon 105% | DU-145 prostate 105% | K-562 leukemia 105% | MALME-3M melanoma 89.8% | MDA-MB-231 breast 106% | RXF 393 renal 109% | SF-268 CNS 99% | SF-295 CNS 89.8% | SF-539 CNS 101% | UACC-257 melanoma 96.8% | M14 melanoma 96.6%

CC(Oc1ccc(Cl)cc1)c1ccccc1 (configuration not stated)
inactive: NCI-H23 lung 102% | NCI-H226 lung 93% | NCI-H322M lung 87.1% | HOP-62 NSCLC 98.3% | HOP-92 NSCLC 95% | NCI-H522 lung 103% | A549/ATCC NSCLC 102% | 786-0 renal 98.5% | COLO 205 colon 105% | DU-145 prostate 107% | K-562 leukemia 101% | MALME-3M melanoma 80.1% | MDA-MB-231 breast 105% | RXF 393 renal 103% | SF-268 CNS 104% | SF-295 CNS 96% | SF-539 CNS 102% | UACC-257 melanoma 98.9% | M14 melanoma 101%

NC1CCC(Nc2nc(NCc3ccc(-c4ccco4)nc3)c3ncn(C4CCCC4)c3n2)CC1 (configuration not stated)
inactive: NCI-H322M lung 21.4%
active: NCI-H23 lung -18.1% | NCI-H226 lung -18.6% | HOP-62 NSCLC -17.1% | HOP-92 NSCLC -16.3% | NCI-H522 lung -70.6% | A549/ATCC NSCLC 3.69% | 786-0 renal 8.51% | DU-145 prostate 6.46% | K-562 leukemia 2.46% | MALME-3M melanoma -40.6% | MDA-MB-231 breast 3.81% | RXF 393 renal -50.5% | SF-268 CNS 0.711% | SF-295 CNS 0.17% | SF-539 CNS -25.7% | UACC-257 melanoma -8.84% | M14 melanoma -23.5%

N#C/C(=C\N1C(=O)/C(=C/c2cccc([N+](=O)[O-])c2)SC1=S)c1nc2ccccc2s1
inactive: NCI-H23 lung 68.9% | NCI-H226 lung 77.2% | NCI-H322M lung 92.9% | HOP-62 NSCLC 73.1% | NCI-H522 lung 57.8% | A549/ATCC NSCLC 70% | 786-0 renal 88.3% | COLO 205 colon 101% | DU-145 prostate 99.6% | K-562 leukemia 77.1% | MDA-MB-231 breast 79.7% | RXF 393 renal 105% | SF-268 CNS 85.3% | SF-295 CNS 86.9% | SF-539 CNS 80.3% | UACC-257 melanoma 68.3% | M14 melanoma 81%
active: HOP-92 NSCLC 8.99%

COc1ccc(-c2nc(-c3nc4ccc(C)cc4[nH]3)c3ccccn23)cc1
inactive: NCI-H23 lung 69.3% | NCI-H226 lung 57.9% | NCI-H322M lung 50.3% | HOP-62 NSCLC 52% | NCI-H522 lung 38.8% | A549/ATCC NSCLC 24.2% | 786-0 renal 78.3% | COLO 205 colon 61.1% | DU-145 prostate 52.2% | K-562 leukemia 20.4% | MALME-3M melanoma 85.3% | MDA-MB-231 breast 32.9% | RXF 393 renal 66.5% | SF-268 CNS 45% | SF-539 CNS 82.4% | UACC-257 melanoma 57.6% | M14 melanoma 46.5%
active: HOP-92 NSCLC -2.51% | SF-295 CNS 8.6%

COc1ccc(-c2nc(SCC(=O)c3ccc(Br)cc3)[nH]c(=O)c2C#N)cc1
inactive: NCI-H23 lung 106% | NCI-H226 lung 98.1% | NCI-H322M lung 97.3% | HOP-62 NSCLC 101% | HOP-92 NSCLC 85.9% | NCI-H522 lung 95.4% | A549/ATCC NSCLC 99.6% | 786-0 renal 89.9% | COLO 205 colon 119% | DU-145 prostate 103% | K-562 leukemia 96.1% | MDA-MB-231 breast 105% | RXF 393 renal 106% | SF-268 CNS 96.2% | SF-295 CNS 100% | SF-539 CNS 111% | UACC-257 melanoma 111% | M14 melanoma 98.5%

O=C(O)CCCN1C(=O)NC2(C1=O)c1ccccc1-c1ccccc12
inactive: NCI-H23 lung 93.2% | NCI-H226 lung 91.1% | NCI-H322M lung 101% | HOP-62 NSCLC 102% | HOP-92 NSCLC 88.5% | NCI-H522 lung 80.4% | A549/ATCC NSCLC 90.2% | 786-0 renal 95.2% | DU-145 prostate 105% | K-562 leukemia 99% | MALME-3M melanoma 97.3% | MDA-MB-231 breast 107% | RXF 393 renal 101% | SF-268 CNS 95.3% | SF-295 CNS 95.2% | SF-539 CNS 99.7% | UACC-257 melanoma 91.2% | M14 melanoma 103%

Nc1nc2c(nnn2C2CC(O)C(CO)O2)c(=O)[nH]1 (configuration not stated)
inactive: NCI-H23 lung 45% | NCI-H226 lung 50% | NCI-H322M lung 52% | HOP-62 NSCLC 69% | NCI-H522 lung 24.4% | A549/ATCC NSCLC 76.2% | 786-0 renal 50.7% | COLO 205 colon 11.9% | DU-145 prostate 21.8% | K-562 leukemia 40.5% | MALME-3M melanoma 79.5% | MDA-MB-231 breast 58.5% | RXF 393 renal 50.6% | SF-268 CNS 50.2% | SF-295 CNS 56.4% | SF-539 CNS 33.4% | UACC-257 melanoma 77.7% | M14 melanoma 40%

O=C(NC1CCCC1)c1ccc(N2CCC(NCc3cccc(C(F)(F)F)c3)CC2)cc1
active: COLO 205 colon 8.68%
inactive: NCI-H23 lung 93.5% | NCI-H226 lung 84.6% | NCI-H322M lung 89.1% | HOP-62 NSCLC 77.4% | HOP-92 NSCLC 52.7% | NCI-H522 lung 93.6% | A549/ATCC NSCLC 93% | 786-0 renal 84.3% | DU-145 prostate 91.2% | K-562 leukemia 38% | MALME-3M melanoma 70.3% | MDA-MB-231 breast 78.1% | RXF 393 renal 79.1% | SF-268 CNS 90.3% | SF-295 CNS 96.3% | SF-539 CNS 97.6% | UACC-257 melanoma 91.3% | M14 melanoma 77.5%
